# Measurements taken from the supplement of paper PMC5499739.
# In all, about 16,000 sequences were measured (“Z-score”: median about -0.37, highest 2% from about 3.2 on). The sample as a whole holds a higher share of the highest values than the screen did.
# Test system: RBM10 RRM1-ZnF (GST-tagged construct)
# Experiment: RNAcompete 7-mer binding Z-score; higher = stronger binding preference
# Description: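 RNAcompete: 20 pmol GST-tagged RBM10 RNA-binding constructs were incubated with a designed RNA pool of about 241,000 sequences up to 41 nt (1.5 nmol) on glutathione beads for 30 min at 4 °C and washed. Bound RNAs were identified by microarray hybridisation. Each RNA 7-mer is scored by a one-sided Z-score of its enrichment, computed over probes that contain the 7-mer within longer pool sequences.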
row,Sequence,RNAcompete 7-mer binding Z-score
1,CGGUGGA,2.43
2,UAAGGGG,3.27
3,UCUGCAG,-0.629
4,GGUUAGG,4.59
5,CUAUUGC,-0.714
6,CCGAAGC,-0.61
7,GCCCAUA,-0.805
8,GAGGAUG,3.1
9,AUGGGCG,2.86
10,GGCGGGU,2.9
11,GGGUAGC,2.73
12,GGAGUGG,4.84
13,CGGGGUA,3.2
14,CGAGGUA,1.57
15,UGCGGGG,3.26
16,GAGCGGC,1.44
17,CGGGAUG,2.48
18,CCCUUGC,-0.694
19,UCGUGGG,2.53
20,AGGGAUU,2.3
21,AAAGGGG,4.5
22,CAUGGGG,2.42
23,GGUGGAG,4.02
24,AAAGUCC,-0.561
25,AGCUCUA,-0.629

row,Sequence,RNAcompete 7-mer binding Z-score
1,GAGGGAG,3.2
2,GGGUAGG,4.65
3,AGGGUAG,3.72
4,GCAGGGC,1.35
5,GGGGAUA,3.45
6,GUUUCGA,-0.396
7,AGGGGUC,1.98
8,UUGGUUG,0.917
9,ACACGGC,-0.191
10,UGGUGGC,1.8
11,AGGUGAU,1.8
12,UAGCGGA,1.13
13,AGGUGGG,3.76
14,AGGAACU,-0.0155
15,CUGGGGA,1.76
16,UCUGGUA,-0.435
17,CCCUGUG,-0.327
18,GAGGGAA,3.42
19,AUGGGAU,3.45
20,UAUGUGA,0.118
21,UAUCGAU,-0.513
22,GGCUUUA,-0.418
23,GUACUGA,0.0138
24,CGGUGGU,1.64
25,AGGGGUA,3.69

row,Sequence,RNAcompete 7-mer binding Z-score
1,AUGGGGU,3.92
2,UACAAGA,-0.295
3,CCGGGUA,0.625
4,CGUAGGG,1.94
5,UAUGGGG,3.4
6,GUAUGUG,1.07
7,ACGGGUA,2.05
8,CACGGGG,2.66
9,AUCCCGG,-0.513
10,GUUCGGC,-0.0869
11,GCCAGAG,0.00729
12,UUAUAAC,-0.704
13,UGAGGAG,1.86
14,GGAGGAU,2.46
15,UGAGGCU,0.3
16,AGGGUAA,4.13
17,GCAUUUG,-0.477
18,UGGGCGC,1.16
19,UAUAGGC,0.196
20,GUAGGAG,3.43
21,CGCGGGG,2.15
22,GAUUGGC,0.953
23,AUGAGGC,0.969
24,GGGGGAC,2.25
25,AAAAGGG,3.8

row,Sequence,RNAcompete 7-mer binding Z-score
1,UGGUGAU,1.2
2,GCGUUUG,0.131
3,UGGGUAG,3.5
4,UGUACUA,-0.415
5,CUAGCUG,-0.386
6,UGGGGGU,3.87
7,AUGGACG,2.69
8,CUGGGGG,2.28
9,CUAGGGU,2.25
10,CAAUGUC,-0.75
11,GACCCCU,-0.704
12,GUGGGCA,3.06
13,AGGGAGU,2.96
14,CACGUGG,0.566
15,UCGUCAA,-0.594
16,CGCCUAA,-0.694
17,AAUGGGC,2.5
18,CAGGGAG,2.8
19,CCUUGUA,-0.733
20,AAUGGUG,2.79
21,AUGGGCU,1.6
22,GGUUAGC,1.12
23,GGGAGCG,3.35
24,GAGGAAA,2.27
25,GGUGGUC,2.06

row,Sequence,RNAcompete 7-mer binding Z-score
1,UGAAUGG,2.5
2,GAGGGGA,3.62
3,UCCAGUU,-0.639
4,AAACACC,-0.6
5,AGGCAGG,1.8
6,UCGGGUG,2.34
7,UGGGUCU,1.12
8,CACCGCG,0.069
9,GUGUGGU,2.39
10,UGAAUAG,0.387
11,AAGAAGG,3.54
12,UUUGGGG,2.72
13,GAGUGUA,0.972
14,GAGGGCU,1.3
15,AGUGGUA,2.01
16,CGAGGGU,3.7
17,UGCCGAC,-0.652
18,GAAGACG,1.09
19,AUUUAAG,-0.298
20,UAUGGCG,0.537
21,GGGUAUC,2.04
22,UCUAUAC,-0.821
23,UGGUGGA,2.86
24,GACUGGG,2.42
25,CCGCACC,-0.509

row,Sequence,RNAcompete 7-mer binding Z-score
1,GGAGGGU,3.97
2,GUAUGGA,2.12
3,GGUUGUG,2.29
4,GGUGGAA,3.81
5,UGGAUAG,2.48
6,CUCGCAG,-0.11
7,UUAACGU,-0.324
8,CCUACCU,-0.766
9,AACGGGA,3.45
10,AGAGGGA,2.09
11,CGGAUGU,1.04
12,CGUAUUU,-0.769
13,AGGGUCG,1.41
14,GGGAGGC,2.92
15,GGGGGUG,4.02
16,AAGAGCG,0.836
17,CAACGAU,-0.409
18,CGGGUAA,1.89
19,UGGGGGA,3.71
20,GGGAGCC,0.917
21,AGGGGAU,3.64
22,CCCUUCA,-0.776
23,AACGGAC,0.413
24,ACGGGGC,2.26
25,GGAUGAG,3.4

row,Sequence,RNAcompete 7-mer binding Z-score
1,GAUAUGC,-0.0577
2,CUGAGGC,-0.0155
3,CAAUGGG,2.34
4,GAAGGGC,2.98
5,UCGGUGA,0.452
6,UGUGGGG,3.96
7,GUCGGCU,-0.0252
8,AGAAUGU,0.235
9,AUAGGGG,3.9
10,UCGGGGU,2.07
11,AGAAAGG,4.58
12,AAGCUGG,0.904
13,CGGAAGA,0.923
14,CCUGCGG,0.27
15,GUAGGUA,2.15
16,AUGUGGC,0.586
17,GUAGUCA,0.157
18,AGGAAUA,0.881
19,AAAUCCC,-0.86
20,AAAUGGC,1.05
21,CAGGAAA,0.94
22,AGGAGGU,2.47
23,AAGGGUC,1.72
24,AAGUGGU,1.82
25,UAGGGUG,4.81

row,Sequence,RNAcompete 7-mer binding Z-score
1,CGUGGGG,3.65
2,CGGGUAU,1.59
3,AGUCGUG,0.124
4,AAACCAC,-0.519
5,GAAUGAC,0.16
6,AAUUUGA,-0.399
7,UCCGGCG,-0.275
8,UUAAAAA,-0.444
9,CACGCAA,-0.464
10,AGAACGG,1.53
11,GGAGCGA,2.71
12,CCACUGG,-0.152
13,CGAGGGG,2.86
14,UCACUUA,-0.724
15,GUGGUAG,2.2
16,GAUAGUC,-0.279
17,GAUGAGG,3.56
18,AUGGAUA,2.89
19,GGGUGGC,2.89
20,AGGAAGA,1.7
21,GGAUAGA,2.61
22,GCCGCGA,-0.422
23,GCUAACA,-0.399
24,GAAAAAG,1.49
25,AGGAUAG,2.16

row,Sequence,RNAcompete 7-mer binding Z-score
1,CUACAUG,-0.591
2,UGAGGGU,3.48
3,GGUGUGG,4.32
4,AGUCACG,0.0138
5,CGUUUGG,0.296
6,AUUCCUA,-0.756
7,AAGGAUA,2.99
8,CGAAGCU,-0.691
9,GAGCUGA,0.417
10,CUCAAUA,-0.802
11,ACAUCCC,-0.587
12,GUUUUGG,1.15
13,CAGGGUC,1.09
14,CUAAUUG,-0.617
15,GAGACCA,-0.126
16,UGUGGAA,2
17,UAAAUAG,-0.0674
18,ACGACAC,-0.496
19,UCCCUGG,-0.24
20,ACGAGGC,0.319
21,GCGAAAA,0.0528
22,AGGAUUG,1.5
23,GUGUUAA,-0.0447
24,UCGCGUA,-0.532
25,GAAUGCU,-0.184

row,Sequence,RNAcompete 7-mer binding Z-score
1,AGGGAUC,1.02
2,UUAUACA,-0.542
3,GGGGGAG,3.22
4,GUUGAGC,0.706
5,CUGGGUG,1.83
6,GAGGUGC,1.81
7,CUGUUAA,-0.779
8,GAGAAGA,1.22
9,AUGCGAG,0.569
10,AGGGGGU,3.09
11,UGAAAGG,3.05
12,AGUGCCG,-0.11
13,CUCACUU,-0.925
14,CUAGCGA,-0.347
15,UCCUUUG,-0.876
16,AUCUAAA,-0.451
17,AGGGAGG,3.68
18,CAAGGAU,1.36
19,UCGGUGU,0.524
20,CUAUCGG,-0.5
21,GGAGCGC,1.27
22,GGGUGGU,4.8
23,AAGGGCU,1.62
24,GGUAGGG,4.7
25,UAAGGCU,0.183

row,Sequence,RNAcompete 7-mer binding Z-score
1,UUGAGGC,0.115
2,CUUGGGG,1.44
3,AGAGUGG,2.81
4,AGGGGCG,2.28
5,GAUAAGG,3.91
6,GGUGGGA,4.26
7,UGGGGGG,4.02
8,GCGCCCC,-0.0934
9,CGCUUAU,-0.649
10,CUACAAC,-0.668
11,UAAUGGG,2.84
12,CUUUAUG,-0.763
13,CCCCGAC,-0.0772
14,AGGGGUU,2.52
15,UUUUCUU,-0.772
16,CAAGUAA,-0.275
17,AUGUCCG,-0.626
18,GCAGGGU,3.43
19,UAGGGUC,1.55
20,AAGGGUA,4.59
21,GGCGUGC,0.738
22,GGGGGGU,3.81
23,UCCGAUA,-0.746
24,UGGUAGG,2.98
25,AUGACGC,-0.383

row,Sequence,RNAcompete 7-mer binding Z-score
1,CGUAGAG,0.381
2,AUAGCCU,-0.724
3,GGGAGUG,3.73
4,GGAGGUG,3.72
5,CGGUAGG,1.82
6,AAGGAGG,4.7
7,GGGACGG,3.45
8,UGGGUAC,2.69
9,GUAGACC,0.00729
10,GUGGGUC,2.36
11,AUACACC,-0.795
12,CCGGGGA,1.27
13,GCGACCC,-0.545
14,CUUGCCU,-0.824
15,CGGGUGG,3.64
16,GUGUGGA,2.98
17,GGGGAAU,3.41
18,CAGGGUA,2.99
19,UCGCAAU,-0.545
20,UUGGGUA,2.33
21,GAGGGCA,2.12
22,GGACGGC,1.19
23,GUGGGAU,3.68
24,AUGAGGG,3.84
25,GUGGGAA,3.62

row,Sequence,RNAcompete 7-mer binding Z-score
1,GUAGGAC,1.4
2,CCAGUCC,-0.789
3,CAGAAGG,1.57
4,GGGGCGA,2.46
5,UGGAAGU,1.79
6,CAGCCUG,-0.513
7,GGGAAGA,3.86
8,CUCGUGC,-0.789
9,GUGGGUG,4.14
10,GGUGGAU,2.75
11,GAUGGGG,4.43
12,UGGAUGC,1.17
13,AACUCUA,-0.854
14,UGGAUAU,1.17
15,UUAGGGG,2.4
16,ACGGGUG,3.39
17,AAGGGGA,4.47
18,CUGUACU,-0.743
19,GAGGGUC,1.44
20,GGGAGGU,3.68
21,GAUGGAG,3.52
22,GAGGUAA,2.23
23,UAUGGCA,0.413
24,CGGAGCG,1.23
25,CAAGGUG,1.76

row,Sequence,RNAcompete 7-mer binding Z-score
1,UAGUUAA,-0.373
2,UCUCUUG,-0.714
3,GUAGUUC,-0.243
4,CCACGUA,-0.578
5,AGCAUUC,-0.694
6,AUAAGGU,1.72
7,AGCCUUU,-1
8,UGGGUGC,2.92
9,AGAGGGG,2.11
10,UGACUCC,-0.652
11,AAGGGCA,2.78
12,CGUGGGA,2.33
13,UGGAUUC,-0.0414
14,UGGAGGA,2.87
15,AUCGGCC,-0.62
16,CGCCAUA,-0.594
17,GGGGAGG,3.64
18,AUCCGAU,-0.717
19,AUGGGUU,2.89
20,GUGGGGC,3.52
21,UUCCCGC,-0.759
22,CACCUAU,-0.902
23,GGGCAGC,1.32
24,UGGGAUA,3.05
25,CGAGGGC,1.06

row,Sequence,RNAcompete 7-mer binding Z-score
1,GGGGUGU,4.3
2,GAUGGUG,3.27
3,UGACUCG,-0.487
4,AAACCUC,-0.802
5,UGGGUGU,3.53
6,GAAAGUU,0.225
7,CACCCUC,-0.578
8,GGGCGAA,2.22
9,UGGAUGA,2.17
10,GAUGGAA,3.36
11,GGUAGGA,3.4
12,AUAGGCG,0.781
13,CCCACUG,-0.483
14,ACUAGUG,0.0983
15,ACGGGUC,1.19
16,CAGGGGU,3.01
17,AGAUGAU,0.287
18,AAUGGUU,2.44
19,UUGGUGU,1.51
20,GCAAAAC,-0.0902
21,AUCUACA,-0.568
22,GGAUUGG,3.79
